We go through 70 molecules from PubChem BioAssay AID1117359 (Southern Research Institute, 2015).

The whole screen tested about 1,500 compounds, of which about 460 (31%) were called active.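 How the source made its calls: active means viability at or below 80% at any tested concentration, marking the compound as toxic; inactive means the rest.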 Only a sample is shown. Measured potencies and affinities stand elsewhere.

The nature of this assay: viability loss in THP-1 monocytes – THP-1 cells, cytotoxicity control for Vif-APOBEC3G degradation inhibitor project, dose response (AID 1117359). The note with it: THP-1 viability, CellTiter-Glo luminescence, 72 h; series mostly up to 40 µM. Background: In ATP-based viability assays light output follows the ATP content of the culture.
With `C(=N\Nc1nncn1/N=C/c1ccco1)/c1ccco1`, the molecule was called inactive. Next, `Cn1c(=O)c2c(ncn2CC(=O)N/N=C/C=C/c2ccco2)n(C)c1=O`: “inactive”; `COc1ccc2[nH]c(C(=O)O)c(CCN3C(=O)c4cccc([N+](=O)[O-])c4C3=O)c2c1`: “inactive”; `Cn1c2ccccc2c2ccc3c(c21)C(=O)C=CC3=O`: “inactive”. Regarding `COc1ccc(N2CCN(CC(=O)c3c(C)n(C)c4ccc(OC)cc34)CC2)cc1`, the molecule was classed as inactive. Consider `Cc1ccc(N=Nc2ccc(N)cc2C)c(S(N)(=O)=O)c1`, for which the result was inactive. As to `O=C1CNC(=O)/C1=C/c1ccc(Br)cc1`, the call was inactive.

Regarding `O=C(COC(=O)c1ccc(O)cc1O)NNC(=O)c1cccs1`, the outcome was inactive. Turning to `CC[n+]1ccc(C)c2cc(P(=O)(c3ccccc3)c3ccccc3)ccc21`, the result was inactive. Next, `Cc1ccc(S(=O)(=O)n2ccc(=O)[nH]2)cc1`: “inactive”. With `O=C(CCS(=O)(=O)c1ccc(Br)cc1)NC1CCCC1` the entry was “inactive”; with `Cc1cc(NS(=O)(=O)c2cc(Cl)sc2Cl)no1`, “inactive”.

Take `Cc1cc(O)cc(O)c1C(=O)Cc1cnn(-c2ccccc2)c1`: the result was inactive. On to `CCC1=C2CC[C@H]3C(=O)NC(=O)[C@H]3[C@H]2[C@@]2(Cc3ccccc3)C(=NCC(=O)OC)OC(=O)N2C1=O`, for which the molecule was classed as inactive. Regarding `CCN(CC)S(=O)(=O)c1cccc(NN=c2c(=O)c3ccccc3c2=O)c1`, the molecule was called inactive. In the case of `CCc1ccc2c(c1)cc(C)c1nnc(SCC(=O)Nc3cc(OC)c(OC)cc3C(=O)O)n12`, the outcome was inactive. With `COC/C=C/C1=CC2=CC(=O)C(C)(OC(=O)c3cnc4ccccc4n3)C(=O)C2=CN1c1ccccc1` (stereo not given) the entry was “inactive”. On to `Nc1ccc2c(O)cc(S(=O)(=O)O)cc2c1`, for which the molecule was classed as inactive. In the case of `CCOC(=O)C1CCN(c2ncnc3cc(OC)c(OC)cc23)CC1`, the molecule was called inactive. Next, `O=C(O)C1OC(Oc2c(-c3ccc(O)c(O)c3)oc3cc(O)cc(O)c3c2=O)C(O)C(O)C1O` (stereo not given): “inactive”; `COC(=O)C1=C(O)/C(=C\c2ccc(CNC(=O)C(=O)Nc3ccc(C)cc3)o2)N=C1C`: “inactive”.

As to `CC(Sc1nnc(C2CC2)n1C)C(=O)Nc1ccc(N2CCOCC2)cc1` (stereo not given), the molecule was called inactive.

With `CC1=C(C#N)C(=O)N(C2CCS(=O)(=O)C2)C(=O)/C1=C\c1ccco1` (stereo not given), the molecule was classed as inactive. With `O=C1c2ccccc2C(=O)N1/N=C/c1ccc(O)c(O)c1O` the entry was “inactive”; with `Nc1ccc(Nc2ccccc2)c(S(=O)(=O)O)c1`, “inactive”; with `Cc1ccc(NC(=O)COc2ccc(/C=N/NC(=O)CSCc3ccccc3)cc2)cc1`, “inactive”.

`CCCCC1=CC2=CC(=O)C(C)(OC(=O)c3cnc4ccccc4n3)C(=O)C2=CO1` (stereo not given): the molecule was called inactive. With `c1cnc(N2CCN(c3cnccn3)CC2)nc1` the entry was “inactive”; with `COc1ccc(CN2CCNC(=O)C2CC(=O)NC2CCCC2)cc1OC` (stereo not given), “inactive”; with `CCN(CC)S(=O)(=O)c1ccc(C(=O)NCc2n[nH]c(=S)n2-c2ccccc2OC)cc1`, “inactive”.

On to `Cc1ccc2c(c1)NC(=O)c1cc([N+](=O)[O-])ccc1O2`, for which the call was inactive. `NS(=O)(=O)c1ccc(NC(=O)COC(=O)CC2Sc3ccccc3NC2=O)cc1` (stereo not given): the molecule was called inactive. Next, `CCOC(=O)c1ccc(NS(=O)(=O)c2ccc3oc(=O)[nH]c3c2)cc1`: “inactive”; `COC(=O)c1ccc(C(=O)OC)c(NC(=O)Cc2cccs2)c1`: “inactive”. With `CC[C@H](C)[C@H](NC(N)=O)C(=O)NCCc1ccc(OC)cc1` the entry was “inactive”; with `COc1ccc(CCNC(=O)/C=C/c2ccco2)cc1`, “inactive”; with `Nc1ccc(Oc2ncccn2)cc1`, “inactive”. As for `CCOC(=O)c1[nH]nc(-c2c(O)cc(C)cc2O)c1-c1csc(C)n1`, the result was inactive. `O=C(Nc1ccccc1)c1ccc(S(=O)(=O)N(CCO)CCO)cc1`: the molecule was called inactive. For the molecule `CC(C)OCCCNC(=O)c1cccs1`, the molecule was classed as inactive. Next, `CC(C)CN1C(=O)c2ccc(C(=O)Nc3ccc(O)cc3C(=O)O)cc2C1=O`: “inactive”. With `CS(=O)(=O)c1ccc(Cl)c(NC(=O)COC(=O)COc2ccc3c(c2)CCC3)c1` the entry was “inactive”; with `CCOc1ccc(NC(=O)CCS(=O)(=O)c2ccc(Br)cc2)cc1`, “inactive”; with `Oc1ccc(N=Cc2sc3ccccc3c2Cl)cc1`, “inactive”.

Regarding `Cc1ccsc1C=Nc1ccc(O)cc1`, the call was inactive. With `Cc1nccn1CC(=O)N/N=C/c1ccc(O)c(O)c1` the entry was “inactive”; with `NC(=S)N=Nc1c(O)cc(O)c2[nH]c(=O)ccc12`, “inactive”.

Turning to `Cc1n[nH]c(=S)n(NC(=O)/C=C/C(=O)Nn2c(=S)[nH]nc(C)c2=O)c1=O`, the outcome was inactive. Next, `CCN(CC)C(=O)NCc1c(C)cc(C)cc1C`: “inactive”; `CCOC(=O)C(=O)Cc1cccnn1`: “inactive”; `CC(=O)c1ccc(S(=O)(=O)Nc2cccc(-n3cnnn3)c2)cc1`: “inactive”. Next, `CC1CCC(NC(=O)CCS(=O)(=O)c2ccc3c(c2)CCN3C(=O)C2CC2)CC1` (stereo not given): “inactive”. With `CCc1ccc(-c2nc(SCC(=O)c3c(N)n(C4CC4)c(=O)[nH]c3=O)n[nH]2)cc1` the entry was “inactive”; with `COCCn1c(SCC(=O)N2CCC(C)CC2)nc2c([nH]c3ccccc32)c1=O`, “inactive”. On to `O=C(c1ccc2nc(-c3ccco3)c(-c3ccco3)nc2c1)N1CCN(c2ncccn2)CC1`, for which the result was inactive. With `N#Cc1ccccc1S(=O)(=O)N1CCN(C(=O)CN2CCCC2c2cccs2)CC1` (stereo not given) the entry was “inactive”; with `Cc1ccccc1OCC(=O)OCC(=O)c1ccc(OC(=O)c2ccccc2)cc1`, “inactive”. With `COc1ccccc1OCC(=O)NCC1CCCN(Cc2cnn(C(C)C)c2)C1` (stereo not given) the entry was “inactive”; with `Cc1cc(C(=O)NNC(=O)CCC2CCCCC2)c(C)o1`, “inactive”. With `CCOc1ccc(N(CC(=O)NCCC2=CCCCC2)S(=O)(=O)c2ccccc2)cc1` the entry was “inactive”; with `O=C(c1cc(COc2cccc3cccnc23)on1)N1CCC[C@H]1CO`, “inactive”; with `CC(Oc1cccc2cccnc12)C(=O)N/N=C/c1ccc2c(c1)OCO2` (stereo not given), “inactive”. For the molecule `CC(=O)Nc1ccc(NC(=O)CN(c2cccc(C(C)=O)c2)S(C)(=O)=O)cc1`, the call was inactive. With `COc1ccc(-n2c(Cc3cccn3C)nnc2SCC(=O)Nc2ccccc2)cc1` the entry was “inactive”; with `Cn1c(N)c(C(=O)CCl)c(=O)n(Cc2ccccc2)c1=O`, “inactive”.

In the case of `CCOC(=O)c1cc2c(n(-c3ccccc3)c1=O)CC(C)(C)CC2=O`, the call was inactive. With `O=C(O)c1cc(-c2ccccc2)on1`, the molecule was classed as inactive. With `CN1CCN(C(CNC(=O)c2ccc(Br)o2)c2ccc(F)cc2)CC1` (stereo not given), the call was inactive. Consider `CC(NC(=O)CSc1nnc2n1CCCCC2)c1ccccc1Cl` (stereo not given), for which the molecule was called inactive. Consider `COc1cc(CN2CCNC(=O)C2CC(=O)N(Cc2nccn2C)C(C)C)cc(OC)c1` (stereo not given), for which the molecule was classed as inactive.
